Results as given in PubChem BioAssay (Tox21).
Records with an inconclusive call do not appear. Calls of active or inactive are those of the source. Unless noted, the call rests on the fitted dose curve; in most records, active means well fitted curve in the direction sought with a large enough effect in the repeat runs; inconclusive means weak or mixed curves; inactive means no such curve, though single readings can be large; an effect the other way counts as inactive or inconclusive.

Assays:
[1] = qHTS assay to identify small molecule agonists of the sonic hedgehog signaling (Shh) pathway - cell viability counter screen (AID 1259366); further: nearly all actives have a fitted effect of over 50% in size
Summary of the method: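 Compounds in DMSO were pin-transferred onto 3T3 Gli1-Luc cells that had settled 4hr; plates then stood 24hr at 37C and 5% CO2. One hour before the end, CellTiter-Fluor was added and fluorescence recorded.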

[2] = qHTS assay to identify small molecule antagonists of the sonic hedgehog signaling (Shh) pathway - cell viability counter screen (AID 1259367); further: nearly all actives have a fitted effect of over 55% in size
Summary of the method: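 NIH/3T3-derived Gli1-Luc reporter cells, 2,000/well, plated 4 hr before compound addition, then stimulated with conditioned medium for 24 hr at 37C. Viability measured in the same wells by CellTiter-Fluor fluorescence, reagent added at 23 hr for 1 hr.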

[3] = qHTS assay to identify small molecule agonists of the sonic hedgehog signaling (Shh) pathway (AID 1259368; calls by dose curve; further: series mostly up to about 92 µM; nearly all actives have a fitted effect of over 15% in size)
Summary of the method: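 NIH/3T3-derived 3T3Gli1-Luc cells carrying a stably integrated Gli1 response element–firefly luciferase reporter were plated, left 4 hr at 37 C, then given compounds in DMSO for 24 hr. Luminescence was read 30 min after adding luciferase reagent.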

[4] = qHTS assay to identify small molecule antagonists of the sonic hedgehog signaling (Shh) pathway (AID 1259369; calls by dose curve; further: nearly all actives have a fitted effect of over 45% in size)
Summary of the method: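 NIH/3T3-derived 3T3Gli1-Luc cells with stably integrated Gli1-Luc reporter were preincubated 4hr at 37 C, then given compounds in DMSO plus Shh conditioned medium and incubated 24hr. Firefly luciferase luminescence read after 30min reagent at room temperature.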

[5] = qHTS assay to identify small molecule agonists of the androgen receptor (AR) signaling pathway in the presence of an antagonist - cell viability counter screen (AID 1259379);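 further: MDA-kb2 human breast cancer cells carrying an MMTV luciferase reporter; series mostly up to about 92 µM; nearly all actives have a fitted effect of over 25% in size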
Summary of the method: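 MDA-kb2 human breast carcinoma cells (stable MMTV-luciferase, AR/GR responsive) were seeded 3,000 cells/well, pre-incubated 5 hr at 37C without CO2, then given 3.0uM nilutamide and compounds at 15 concentrations for 16 hr. Viability was read by CellTiter-Fluor fluorescence.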

[6] = qHTS assay to identify small molecule agonists of the estrogen receptor beta (ER-beta) signaling pathway - cell viability counter screen (AID 1259380); further: nearly all actives have a fitted effect of over 30% in size
Summary of the method: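 ER-beta-UAS-bla HEK293T cells in medium with 2% charcoal-stripped FBS were preincubated 6 hr at 37C, dosed with compound in DMSO for 16 hr, then after the bla read, CellTiter-Glo was added for 30 min at room temperature; luminescence recorded.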

[7] = qHTS assay to identify small molecule antagonists of the estrogen receptor beta (ER-beta) signaling pathway - cell viability counter screen (AID 1259382);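 further: HEK293T cells carrying ER-beta-UAS-bla reporter stimulated with estradiol; series mostly up to about 92 µM; nearly all actives have a fitted effect of over 55% in size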
Summary of the method: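 ER-beta-UAS-bla HEK293T cells (2,000/well, 2% charcoal-stripped FBS) were pre-incubated 6 hr at 37C, then given compound plus 1nM final 17-beta-estradiol for 16 hr. Viability was read in the same wells by CellTiter-Glo luminescence after 30 min at room temperature.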

[8] = qHTS assay to identify small molecule agonists or antagonists of the thyroid stimulating hormone receptor (TSHR) signaling pathway - wild type cell line counter screen (AID 1259384; calls by dose curve)
Summary of the method: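 Wild-type Hek293 cells, 800/well, 18 h at 37C, then compound with Ro20-1724 for 30 min RT. cAMP by HTRF (cAMP-d2/anti-cAMP cryptate), 1 h RT, fluorescence read. 15 concentrations, triplicates.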

[9] = biological target: Thyrotropin receptor (Homo sapiens) (UniProt P16473); experiment: qHTS assay to identify small molecule antagonists of the thyroid stimulating hormone receptor (TSHR) signaling pathway (AID 1259385; calls by dose curve; further: nearly all actives have a fitted effect of over 20% in size)
Summary of the method: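 TSHR-HEK293 cells (800/well) plated 18 h, then compounds with Ro20-1724 and TSH at 1.5 ng/mL final, 30 min at room temperature. cAMP quantified by HTRF (cAMP-d2/anti-cAMP-cryptate, 1 h); 15 concentrations in triplicate.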

[10] = qHTS assay to identify small molecule agonists of the estrogen receptor alpha (ER-alpha) signaling pathway in the presence of an antagonist - cell viability counter screen (AID 1259386);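 further: series mostly up to about 92 µM; cells exposed to compounds for 22 h at 37 °C before the viability read; nearly all actives have a fitted effect of over 30% in size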
Summary of the method: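 VM7Luc4E2 cells (endogenous full-length ER-alpha, 4×ERE-luciferase) were held 5 days in phenol red-free medium with 10% charcoal-stripped FBS, plated, then given 10.0nM ICI-182,780 and compounds at 15 concentrations for 22hr at 37C; viability read by CellTiter-Fluor fluorescence.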

[11] = biological target: Progesterone receptor (Homo sapiens) (UniProt P06401); experiment: qHTS assay to identify small molecule agonists of the progesterone receptor (PR) signaling pathway (AID 1346784; calls by dose curve; further: nearly all actives have a fitted effect of over 30% in size)
Summary of the method: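 Fluorescence from LiveBLAzer B/G FRET substrate cleavage (2 hr, RT) reported PR activation in PR-UAS-bla HEK 293T cells treated 16 hr at 37C/5% CO2 with compounds; medium contained 2% charcoal-stripped FBS.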

[12] = biological target: Progesterone receptor (Homo sapiens) (UniProt P06401); experiment: qHTS assay to identify small molecule antagonists of the progesterone receptor (PR) signaling pathway (AID 1346795; active means well fitted inhibition curve with a large enough effect in the signal ratio in the repeat runs, not every such curve was filed as active; the % refers to the signal ratio)
Summary of the method: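 Fluorescence intensity measured 2 hr after adding beta-lactamase FRET substrate to PR-UAS-bla HEK293T cells that had been co-treated 16 hr with compound and 1 nM R5020 (final concentration) in 2% charcoal-stripped FBS.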

[13] = qHTS assay to identify small molecule antagonists of the progesterone receptor (PR) signaling pathway - cell viability counter screen (AID 1346798); further: series mostly up to about 92 µM; nearly all actives have a fitted effect of over 50% in size
Summary of the method: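 CellTiter-Glo luminescence; PR-UAS-bla HEK293T, 3,000 cells/well; compound + R5020, 16 hr, 37C/5% CO2; 30 min RT before read.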

[14] = qHTS assay to identify small molecule agonists of the progesterone receptor (PR) signaling pathway - cell viability counter screen (AID 1346799; calls by dose curve; further: nearly all actives have a fitted effect of over 45% in size)
Summary of the method: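 In parallel with the beta-lactamase readout, cytotoxicity toward PR-UAS-bla HEK293T cells was measured by CellTiter-Glo luminescence following 16 hr compound incubation in 2% charcoal-stripped FBS medium.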

[15] = qHTS assay to identify small molecule agonists of the TGF-beta/Smad signaling pathway - cell viability counter screen (AID 1346829); further: top concentration of the series differs between compounds; nearly all actives have a fitted effect of over 45% in size
Summary of the method: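 CellTiter-Glo luminescence readout; SBE-bla HEK 293T cells, overnight plating, compound 5 hr at 37 C/5% CO2, then bla substrate 2 hr RT, then CellTiter-Glo 30 min RT.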

[16] = qHTS assay to identify small molecule antagonists of the TGF-beta/Smad signaling pathway - cell viability counter screen (AID 1346824); further: nearly all actives have a fitted effect of over 50% in size
Summary of the method: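 SBE-bla HEK 293T cells, incubated overnight, then compound plus 0.25 ng/mL TGF-beta1 (stock added) for 5 hr at 37 C. Viability was read in the same wells by CellTiter-Glo luminescence after 30 min at room temperature.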

[17] = biological target: Estrogen receptor (Homo sapiens) (UniProt P03372); experiment: qHTS assay to identify small molecule agonists of the estrogen receptor alpha (ER-alpha) signaling pathway in the presence of an antagonist (AID 1259383; calls by dose curve; further: top concentration of the series differs between compounds; nearly all actives have a fitted effect of over 15% in size)
Summary of the method: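 VM7Luc4E2 cells (endogenous full-length ER-alpha, 4×ERE-luciferase) were precultured 5 days in phenol red-free medium with 10% charcoal-stripped FBS, given 10.0nM ICI-182,780 (final), then treated with compounds at 15 concentrations for 22hr at 37C; luminescence read with ONE-Glo.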

Measured: Potency

Chain of Estrogen receptor (Homo sapiens) (P03372 whole entry, looked up): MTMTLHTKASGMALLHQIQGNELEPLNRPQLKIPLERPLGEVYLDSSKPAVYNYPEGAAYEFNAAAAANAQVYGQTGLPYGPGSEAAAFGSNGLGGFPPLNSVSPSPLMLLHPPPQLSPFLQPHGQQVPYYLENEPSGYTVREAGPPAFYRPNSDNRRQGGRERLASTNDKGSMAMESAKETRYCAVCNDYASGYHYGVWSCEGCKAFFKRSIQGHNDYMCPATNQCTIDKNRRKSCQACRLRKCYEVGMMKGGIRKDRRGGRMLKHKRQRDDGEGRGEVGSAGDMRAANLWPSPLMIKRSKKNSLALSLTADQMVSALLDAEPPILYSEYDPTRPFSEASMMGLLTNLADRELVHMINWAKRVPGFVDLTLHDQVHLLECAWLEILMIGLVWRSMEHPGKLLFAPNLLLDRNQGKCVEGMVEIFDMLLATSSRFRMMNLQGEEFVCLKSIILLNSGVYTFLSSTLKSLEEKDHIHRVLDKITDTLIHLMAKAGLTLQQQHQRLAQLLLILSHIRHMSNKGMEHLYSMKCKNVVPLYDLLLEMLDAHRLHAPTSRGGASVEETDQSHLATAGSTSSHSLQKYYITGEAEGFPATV
Chain of Progesterone receptor (Homo sapiens) (P06401 whole entry, looked up): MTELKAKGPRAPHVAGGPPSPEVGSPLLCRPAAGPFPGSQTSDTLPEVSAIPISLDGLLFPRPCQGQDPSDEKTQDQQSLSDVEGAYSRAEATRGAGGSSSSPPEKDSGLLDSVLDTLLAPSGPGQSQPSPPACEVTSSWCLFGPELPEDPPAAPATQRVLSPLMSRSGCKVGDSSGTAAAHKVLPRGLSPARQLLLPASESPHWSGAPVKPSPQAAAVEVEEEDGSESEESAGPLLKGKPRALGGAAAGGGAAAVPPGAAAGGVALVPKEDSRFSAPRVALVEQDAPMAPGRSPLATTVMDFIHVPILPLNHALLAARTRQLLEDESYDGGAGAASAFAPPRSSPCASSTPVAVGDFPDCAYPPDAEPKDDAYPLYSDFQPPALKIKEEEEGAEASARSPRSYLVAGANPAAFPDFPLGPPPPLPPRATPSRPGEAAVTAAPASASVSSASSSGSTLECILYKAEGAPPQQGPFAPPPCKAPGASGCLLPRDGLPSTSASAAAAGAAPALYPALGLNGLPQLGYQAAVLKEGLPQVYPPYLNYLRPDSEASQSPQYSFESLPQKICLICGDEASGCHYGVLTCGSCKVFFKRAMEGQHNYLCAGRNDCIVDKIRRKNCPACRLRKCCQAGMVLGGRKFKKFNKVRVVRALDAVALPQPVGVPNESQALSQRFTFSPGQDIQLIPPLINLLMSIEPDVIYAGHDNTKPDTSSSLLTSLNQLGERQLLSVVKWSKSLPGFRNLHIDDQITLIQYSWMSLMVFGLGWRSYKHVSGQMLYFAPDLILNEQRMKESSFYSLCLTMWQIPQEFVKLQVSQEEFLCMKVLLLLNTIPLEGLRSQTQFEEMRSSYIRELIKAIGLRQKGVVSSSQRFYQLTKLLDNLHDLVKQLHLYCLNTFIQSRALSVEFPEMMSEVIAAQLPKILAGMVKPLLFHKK
Chain of Thyrotropin receptor (Homo sapiens) (P16473 whole entry, looked up): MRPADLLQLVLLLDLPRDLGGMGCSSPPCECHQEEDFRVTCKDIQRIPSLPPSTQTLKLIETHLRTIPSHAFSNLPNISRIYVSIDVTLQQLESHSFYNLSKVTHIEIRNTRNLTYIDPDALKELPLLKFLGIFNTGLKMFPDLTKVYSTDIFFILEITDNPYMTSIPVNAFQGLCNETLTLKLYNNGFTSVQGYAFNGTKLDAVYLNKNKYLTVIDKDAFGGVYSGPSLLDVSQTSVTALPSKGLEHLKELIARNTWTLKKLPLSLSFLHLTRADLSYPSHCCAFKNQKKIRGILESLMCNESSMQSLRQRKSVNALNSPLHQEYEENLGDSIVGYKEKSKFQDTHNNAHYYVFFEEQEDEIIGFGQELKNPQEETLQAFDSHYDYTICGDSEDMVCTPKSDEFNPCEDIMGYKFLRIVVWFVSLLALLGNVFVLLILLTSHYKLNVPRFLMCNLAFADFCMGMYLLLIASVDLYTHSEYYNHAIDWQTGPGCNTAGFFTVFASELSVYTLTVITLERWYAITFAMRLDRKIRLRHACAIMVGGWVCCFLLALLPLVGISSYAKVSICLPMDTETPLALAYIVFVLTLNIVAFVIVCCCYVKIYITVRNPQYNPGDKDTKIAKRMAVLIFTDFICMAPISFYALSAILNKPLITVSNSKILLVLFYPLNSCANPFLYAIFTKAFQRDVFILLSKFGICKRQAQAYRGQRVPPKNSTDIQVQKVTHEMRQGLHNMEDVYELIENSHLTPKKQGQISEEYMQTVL

CNCCc1ccccn1
not listed: [16] | [17]
inactive: all other assays above

CC1(C)C(=O)C(C)(C)C1=O
not listed: [8] | [9] | [13] | [15] | [17]
inactive: all other assays above

CO/N=C(\C(=O)O)c1csc(NC(=O)CCl)n1
not listed: [6] | [7] | [8] | [9] | [12]
inactive: all other assays above

CC(=O)OC1CCC(C(C)(C)C)CC1 (stereo unspecified)
not listed: [11] | [14]
inactive: all other assays above

CCC(=O)OCCOc1ccccc1
not listed: [6] | [8] | [12] | [13] | [15]
inactive: all other assays above

COC(=O)C(c1ccccc1Cl)N1CCc2sccc2C1 (stereo unspecified)
not listed: [12] | [13] | [17]
inactive: all other assays above

CC(=O)c1ccc2ccc3ccccc3c2c1
not listed: [6] | [11] | [12] | [13] | [14] | [15]
inactive: all other assays above

CCCc1ccc(O)c(OC)c1
not listed: [11]
inactive: all other assays above

CCOC(=O)COc1ccc2c(C)c(CCN(CC)CC)c(=O)oc2c1Cl
not listed: [8] | [9] | [13]
inactive: all other assays above
